Source: PubChem BioAssay AID1508600 (Functional Genomics Laboratory (NCATS/FGL), 2020)
Screen size: about 53,000 sequences; about 3,700 (7%) were called active.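 The calls were made as follows: active = gene knockdowns whose robust z-score for IL-1 alpha signal is at least 2 or at most -2, so actives lie on both sides; inactive = the rest.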 Many of the other results were omitted from the sample, so actives are more common in it than they were.

Assay: Components of the Cytosolic LPS Sensing Pathway: Gene Identification via Genome-wide siRNA Screen;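 also: robust z of the log signal after scaling to non-targeting control siRNA wells of the plate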
Conditions: RAW264.7 macrophages, IL-1a HTRF, actives lie on both sides, screened at 100 nM (by protocol), cells primed 5 h with Pam3CSK4 first
Summary of the method: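 IL-1a HTRF of supernatants after 24 hour LipidA transfection of Pam3CSK4-primed (5 hours) RAW264.7 cells, 48h post-siRNA transfection (100 nM). Scores: percent of plate negative-control median, then log-based robust z-score.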

z-score, inactive:
GGAAAAACUGCUAGAUCUATT against As3mt 1.49
GGAGGCUGUUGUGGAUCUUTT against Acin1 1.03
GGUUACUAGAAAAGUGUUGTT against Olfr1489 1.41
GCGUGGACGAAUGGAAACATT against Mapk13 -0.942
CCGACCAUCUGUGGAAAUATT against Samd5 0.227
CCCACCUAGGUUCAUCCCATT against Fat1 -1.4
GGUUGACAACACAUCUGCUTT against Ugt2b34 -0.766
GGCAGAGAGUCUACAUAUGTT against Bcar3 -0.272
GGAAGGUUUGUUGUUUUGUTT against Apon -1.58
GGAUUUUGUUGACAAUGAUTT against Ncaph -0.0936
GGCCUUGAAUGAGCAUCAUTT against Krr1 0.548
CGAGAGUAGCUUGUUGCUGTT against Rhobtb3 0.359
GGACCUAAGCAUUUUACAUTT against Traf2 -0.143
GGAAUAUCACUUCCAUACATT against Ntrk3 0.587
GGGAAAGGAUUCAAUUAAGTT against Lratd2 0.0415
GCAAGAGCUGAGUACUCUGTT against Ahsp -0.522
GGCAGAGCCAGGAUGUCUUTT against Msmb -1.2
GGGUACCUGUCCAAGGUCATT against Mfn2 0.849
ACAAAUCCACGUGCAAUGUTT against Cyp2d9 0.943
CGACUAGAGUUGUGUGAUATT against Uqcrh 0.834
CGGUCCUGAAUGAUCCUACTT against Gp2 0.969
GGCCCAAGAGAUUGAUCAATT against Ivd -0.565
GGUUUCUGGCUUUCCGUAGTT against Erf -0.0549
GCAACCUGCAGGCAGUAACTT against Nolc1 0.207
CCUAUCAUGUUAAAAACAGTT against Grem2 -1.13
GGAAAGAAGAAACAUUCCUTT against Socs5 0.495
GGGCUGUUUGUAGCAGAUUTT against Olfr1279 -1.12
CCAAUUGGGCCACACGUAATT against Tial1 1.15
GCAUUGUGAAUAUUCAGAUTT against Cers4 0.623
GCCCAGAAUGCUCACUAAATT against Sln 0.491
GGAUGAAGAGCAUAACAGUTT against Sft2d2 -0.95
GGAUCCGUUUUGGUGGAAUTT against Enpp4 0.255
GGGAAUUUAAUUUUUCGUGTT against Sfn -0.642
GGCAAAGAGAUUGACAUUGTT against Kif2c -0.991
GGUGAAGCAUCAGUGACAATT against Ubxn4 0.734
GCGACUGACACUAACAGAATT against Poc1a -0.261
GGUGACUUCGGAGAAAAGGTT against Sncaip 0.257
GGUGUCUUUUUUUACAAGATT against Tnfsf11 0.233
GGCCAUUCUGGAAACUCCATT against Foxp4 -0.0644
GCUGGAAAAGUGCUGUGGGTT against Sult1c1 -0.494
GGGAAAAGUAUCCUCUGUUTT against Olfr877 -0.968
GGUUGUUGGAAAAAUAGAUTT against Tmem175 -0.0383
GCCCAAGGUGAUCAUUAUUTT against Casp1 -0.15
GGCUACAGAAGCUACUAAATT against Akr1c6 1.23
GGUUGAUGAGUUUAGGUUUTT against Cpsf2 0.264
GGAUCAUUCUGUGAACAAGTT against Ly6h 1.52
GGGAUAAAGAGCAAAGAAUTT against Trdv2-2 -0.466
GCCAUGCAUCUGGAUUUACTT against Nat1 1.19
GGAACAGCUAAAGUUGGGATT against Kcnj9 0.5
GCUUUGUUUGAAAAUGCGATT against Nrde2 -0.66
GCCAGAAAAGUACCACCAGTT against Slc35f4 -1.15
GCAACACAUUUGAACCACUTT against Usp15 -1.79
GCCAAGCUCGCCAAGAUUATT against P4ha2 0.273
CCCAUUCACUCAUCACAUGTT against F630003A18Rik -1.4
GGAUCCUGCUCAAAAAAGUTT against Arxes1 -0.431
CCCGGAAUAAGACAAUUUCTT against Olfr788 0.282
GGCUUCUGAUCUUACCUGGTT against Smim12 0.683
CGGAAUCAUUCGGAAUGAGTT against Capza3 -1.01
GGAGGACGUAUCAUUACAUTT against Twf1 1.95
GCAUCCUUAGUGAUUUCUATT against Slc48a1 0.601
GGGUUCAUUUUUGGCUUUCTT against Serpina3m 0.0735
GGCCAUGAUUGUGUUUCAGTT against Tspan8 1.76
GGACACAACAAGUCUUAUGTT against Prg2 -0.876
GCAGAUAAUUUUAACCCUCTT against Inpp5b 0.641
GCUAAGAAGAGGAUUCCAATT against Spag1 -0.579
GGGCAAGUAUGGGCAGUUCTT against Ppp1ca 0.0965
GGUCAUAGCACCAUGUUCUTT against Gata5 0.831
GCGUGGAUUACAUUUCUCUTT against Depdc1a 0.392
CGAGAAGUACAAAAGGGAGTT against Ccdc103 -0.768
GCAAUGUGUGGUAAGUAAATT against Zfp738 -0.757
GGAGAUUGGUGUUAGUAACTT against Sp7 -0.198
CCGUGACAGUCAUGUUGAUTT against Amt 0.235
GGACAAAAACAAACAUGAGTT against Vwa3a -0.665
GGAAGCUACAUGCUGUUCCTT against Anln 0.737
GGCUUCCUCAAGAACUUUCTT against Acly 0.0643
GGACAGCUGUUUCAAUUCUTT against Il1rap -0.162
CGUUUUGUACAGAUAUACUTT against Fam3b -0.571
GGGAUUAUAGGGCGCAUUGTT against Olfr685 -1.01
GGCCAACCUACUUUUCUGGTT against Mgll -1.18
GGCAACUGACUAUUUAUUATT against Kcnk13 0.558
CCUGAAGGGUCUGGCAAAATT against Zfp804a 0.66
CGAGAAAGUAUUGACCGAGTT against Anxa5 -0.524
GCCUGCUAUUUAAUUCAUATT against Fam168a -0.671
CGUUAGCUGUUAUGAUCUATT against Cept1 0.203
CCAUCCCAUUUAAUGGAUGTT against Olfr1257 1.09
CCACCAUCGGUUGUUAGUUTT against Actg1 1.81
CGCAGAACCCUGGUUUCUATT against Trappc11 -0.232
CCAAUUUGUCAAAACAAUCTT against Slit2 0.681
GGUUUCAAUAAUCCAGGAATT against Naa16 0.352

z-score, active:
GGCAUUUUUCUUAGUGAUCTT against Olfr1277 -2.04
GGUUGUGACAAUGUGAUCCTT against Coro1a -2.22
GCUGAAAGAUUUACUGCCCTT against Bhlhe41 2.95
CCAUAAACUAUGAGUUUUGTT against Elovl7 2.4
GGAUGAAUAUGGUGUUUCUTT against Rnf138 -2.23
GGAUGUACACAGAAGGCCATT against Sucnr1 3.47
GGACUAAACAGAUUCACUATT against Rnase9 -2.42
GCCAGCUAAAGAAGUCUAUTT against Gpr17 2.81
GCCACUAUCUGGAUAAGGATT against Ftl1 -3.54
GGAAUUCUCUCAGCAGAAGTT against 1110038F14Rik -2.17
CGAGGAGCCUGAAAUAUGGTT against Exosc2 -2.42
GGAAGCAUGCAAUGAUAUUTT against 4933431E20Rik -2.31
GGAGAAGACUUGUAACAAATT against Hacd4 5.28
GGUGUACCUUGGGACUUACTT against Prpf18 -2.84
GGAACAGACAGAGAACACATT against Tgm6 2.54
GGUGGAAGCAAGAGAAAAUTT against Tnp1 2.03
CCAUGCUUCCCUUCAACAUTT against Adcy2 2.64
GGAGCUUUGAAGAGACUGGTT against Olfr117 -2.32
GGAGCAGUGCAUUGAGACCTT against Adcy6 2.34
